PubChem BioAssay AID1159580 (chemical genetic matrix, 2015)
In all, about 5,500 compounds went through this assay and about 2,000 (36%) were called active. Inconclusive results (about 18%) are left out. The list shows a part of the results. Unmarked numbers belong to inactive results. Cut-off read from the data, not from the text of the source: active = normalized growth mostly below about 0.91 (no sharp cut-off); inconclusive = no clear call, values can overlap the other calls; inactive = mostly above about 0.92.

Experiment: chemical genetic growth profiling, strain panel (AID 1159580);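 note: tested at 20 µM; growth read once vehicle control cultures reached saturation at 30 °C; 1 = growth at the plate median or of vehicle wells; lower values mean less growth of the strain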
Settings: growth OD

## N#Cc1c(N)oc(-c2ccco2)c1-c1ccco1
S. cerevisiae deletion strains, locus YAL013W, strain DEP1, stronger effect = lower value
  normalized growth: 0.893 (active)
S. cerevisiae deletion strains, locus YBR229C, strain ROT2, stronger effect = lower value
  normalized growth: 0.975
S. cerevisiae deletion strains, locus YDL101C, strain DUN1, stronger effect = lower value
  normalized growth: 0.968
S. cerevisiae deletion strains, locus YDL134C, strain PPH21, stronger effect = lower value
  normalized growth: 0.947
S. cerevisiae deletion strains, locus YDR150W, strain NUM1, stronger effect = lower value
  normalized growth: 0.937
S. cerevisiae deletion strains, locus YEL061C, strain CIN8, stronger effect = lower value
  normalized growth: 0.947
S. cerevisiae deletion strains, locus YGR078C, strain PAC10, stronger effect = lower value
  normalized growth: 0.948
S. cerevisiae deletion strains, locus YGR229C, strain SMI1, stronger effect = lower value
  normalized growth: 0.994
S. cerevisiae deletion strains, locus YHR030C, strain SLT2, stronger effect = lower value
  normalized growth: 0.415 (active)
S. cerevisiae deletion strains, locus YHR087W, strain rtc3, stronger effect = lower value
  normalized growth: 0.97
S. cerevisiae deletion strains, locus YJR043C, strain POL32, stronger effect = lower value
  normalized growth: 0.943
S. cerevisiae deletion strains, locus YJR075W, strain HOC1, stronger effect = lower value
  normalized growth: 0.949
S. cerevisiae deletion strains, locus YKL190W, strain CNB1, stronger effect = lower value
  normalized growth: 0.992
S. cerevisiae deletion strains, locus YLR039C, strain RIC1, stronger effect = lower value
  normalized growth: 0.981
S. cerevisiae deletion strains, locus YLR058C, strain SHM2 (second series), stronger effect = lower value
  normalized growth: 0.961
S. cerevisiae deletion strains, locus YLR085C, strain ARP6, stronger effect = lower value
  normalized growth: 0.626 (active)
S. cerevisiae deletion strains, locus YLR262C, strain YPT6, stronger effect = lower value
  normalized growth: 0.999
S. cerevisiae deletion strains, locus YML094W, strain GIM5, stronger effect = lower value
  normalized growth: 0.875
S. cerevisiae deletion strains, locus YMR219W, strain ESC1, stronger effect = lower value
  normalized growth: 0.969
S. cerevisiae deletion strains, locus YMR263W, strain SAP30, stronger effect = lower value
  normalized growth: 0.917
S. cerevisiae deletion strains, locus YNL153C, strain GIM3, stronger effect = lower value
  normalized growth: 0.987
S. cerevisiae deletion strains, locus YNL298W, strain CLA4 (second series), stronger effect = lower value
  normalized growth: 0.888
S. cerevisiae deletion strains, locus YNL322C, strain KRE1, stronger effect = lower value
  normalized growth: 0.962
S. cerevisiae deletion strains, locus YNR030W, strain Alg12, stronger effect = lower value
  normalized growth: 0.903
S. cerevisiae deletion strains, locus YOL006C, strain TOP1, stronger effect = lower value
  normalized growth: 0.913
S. cerevisiae deletion strains, locus YPL055C, strain LGE1, stronger effect = lower value
  normalized growth: 0.789 (active)
S. cerevisiae deletion strains, locus YPL241C, strain CIN2, stronger effect = lower value
  normalized growth: 0.873
S. cerevisiae deletion strains, locus YPR135W, strain CTF4, stronger effect = lower value
  normalized growth: 0.694
S. cerevisiae strains, strain wild type, stronger effect = lower value
  normalized growth: 0.984
